VDR inh – Inhibitors of the vitamin D receptor (VDR): qHTS; hit rate 0.93% among 400,000; VDR-SRC2-3 peptide fluorescence polarization, 2 h; Vitamin D3 receptor (Homo sapiens), P11473; Potency, µM, for inactives: max response, negative = inhibition, most hits filed as inhibitors
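FP read-out; VDR + SRC2-3 coactivator peptide; 23 nl compound by pintool; 2 h RT incubation; reagents held at 4 deg C, protected from light.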
DT40 TDP1 no CPT – qHTS for Inhibitors of human tyrosyl-DNA phosphodiesterase 1 (TDP1): qHTS in cells in absence of CPT | hit rate 15% among 420,000 | DT40 Tdp1-/- hTDP1 cells, no CPT, ATP luminescence, 48 h | AID 686978, 2013 | Potency, µM (highest dose often 46.2 µM), without a hit: at the top dose activity change, negative = growth inhibition, actives largely listed as inhibitors; further: nearly all actives have a fitted effect of over 55% in size
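Luminescent ATP content (CellTiter-Glo) served as the growth readout. Knockout chicken DT40 cells expressing human TDP1 were exposed to compounds without camptothecin for a minimum 48 hr at 37 °C.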
PLK1 PBD inh – qHTS for Inhibitors of PLK1-PDB (polo-like kinase 1 - polo-box domain): Primary Screen; Serine/threonine-protein kinase PLK1 (Homo sapiens), P53350; Plk1 PBD binding of FITC phosphopeptide, fluorescence polarization; Potency, µM, without a hit: max response, negative = inhibition, actives largely listed as inhibitors; AID 720504, 2013; hit rate 2.8% among 360,000; further: series mostly up to about 57 µM; nearly all actives have a fitted effect of over 65% in size
TDP1 inh – qHTS Assay for Inhibitors of Tyrosyl-DNA Phosphodiesterase (TDP1); Tyrosyl-DNA phosphodiesterase 1 (Homo sapiens), Q9NUW8; recombinant TDP1, AlphaScreen DNA substrate cleavage; Potency, µM (top dose mostly 130 µM), for the others: at the highest dose activity change, negative = inhibition, actives largely listed as inhibitors; hit rate 0.28% among 350,000; further: nearly all actives have a fitted effect of over 40% in size
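AlphaScreen read-out: signal falls as enzyme removes the 3' tyrosine-FITC from a 5'-biotinylated DNA oligo (15 nM, 5 min, RT). Enzyme was E. coli-made recombinant Tdp1 at 1 nM, exposed to compound for 15 min beforehand; beads 10 ug/ml, 10 min.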
GCN5L2 inh – qHTS Assay for Inhibitors of GCN5L2. GCN5L2 HAT assay, ThioGlo1 CoA-SH fluorescence. AID 504327, 2011. Potency, µM (highest dose often 58.9 µM), for the others: top-dose activity change, negative = inhibition, most hits filed as inhibitors. Histone acetyltransferase KAT2A (Homo sapiens), Q92830. hit rate 0.21% among 390,000
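Enzyme at 20nM final was mixed with library compounds for 15 min at room temperature. Peptide H3(1-25) at 75uM, acetyl-CoA at 70uM and ThioGlo1 at 50uM were then added. Plates were read immediately and after 20 min (Ex340nm/Em540nm).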
TDP1 cell CPT – qHTS for Inhibitors of human tyrosyl-DNA phosphodiesterase 1 (TDP1): qHTS in cells in presence of CPT | hit rate 12% among 420,000 | chicken DT40 Tdp1-/-;hTDP1 cells + 20 nM CPT, ATP luminescence, 48 h | Potency, µM (doses to about 46.2 µM), without a hit: at the top dose activity change, negative = growth inhibition, most hits filed as inhibitors | AID 686979, 2013; further: nearly all actives have a fitted effect of over 55% in size
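Chicken DT40 Tdp1-/- cells complemented with human TDP1, 400 cells/well, exposed to compounds plus 20 nM camptothecin for at least 48 h at 37 C; viability read as ATP content by CellTiter-Glo luminescence.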
Starred values were filed as active, the others as inactive; ? = inconclusive; · = no result shown. Shown are actives, neighbours in structure and some others; about 18% of the full set was active somewhere. The call rests on the fitted dose curve; in most records, active means well fitted curve in the direction sought with a large enough effect; inconclusive means small, poorly fitted or top-dose-only effect, or another doubt; inactive means no such curve, though single readings can be large; an effect the other way counts as inactive or inconclusive. On the % scale 0 is the no-effect control and ±100 the full control effect; potency means the concentration at half of the fitted maximal effect.

SMILES	VDR inh	DT40 TDP1 no CPT	PLK1 PBD inh	TDP1 inh	GCN5L2 inh	TDP1 cell CPT
CCN1CCN(c2cc(C)c3cc(NC(=S)N4CCOCC4)ccc3n2)CC1	-4%	-3%	4%	9%	-10%	4%
COc1ccccc1CNc1nc(NCc2ccc(C(C)C)cc2)c2sccc2n1	·	2.9µM*	-6%	·	·	9.2µM*
CC(C)C(=O)Nc1nnc(S(=O)(=O)N(C)Cc2ccc(F)cc2)s1	12%	-12%	·	6%	-1%	-21%
COc1ccccc1N1CCN(C(=O)C2CCN(S(=O)(=O)c3ccccc3F)CC2)CC1	-5%	23µM*	-3%	0%	-15%	?
COC(=O)c1cc2sc(Cl)cc2n1CC(=O)Nc1cc(C)cc(C)c1	-4%	?	·	2%	-10%	21µM*
CCN1C(Nc2ccccc2)=NC[C@@H]1C	-3%	8%	-3%	·	-1%	10%
CCOc1cc(N2CCOCC2)c(OCC)cc1NC(=O)c1ccc(OC)c(S(=O)(=O)N2CCOCC2)c1	-2%	?	5%	-4%	0%	-24%
CC1CCN(S(=O)(=O)c2ccc3c(c2)c(=O)c(C(=O)N2CCN(c4cccc(Cl)c4)CC2)cn3C)CC1	-9%	-20%	·	-7%	-1%	?
O=C(Cc1ccc(Cl)cc1)NCC(c1cccs1)S(=O)(=O)c1ccccc1 (stereo unspecified)	13%	?	·	4%	-13%	?
O=C(Cn1cnc2c(oc3ccccc32)c1=O)Nc1ccc(F)cc1F	3%	-15%	·	5%	-16%	-16%
Cc1nc2c(C#N)c[nH]n2c(=O)c1Cc1ccccc1	12%	-6%	-10%	0%	-8%	-17%
NC(=S)NN=C1CCCCCCCCCC1	?	10µM*	-14%	·	·	3.7µM*
CN1C(=O)c2ccccc2Sc2ccc(NC(=O)c3ccccc3F)cc21	5%	15µM*	·	1%	-20%	18µM*
COc1cc(C(=O)N2CCN(c3ccc([N+](=O)[O-])cc3)CC2)ccc1OCc1c(C)noc1C	-5%	16µM*	-10%	3%	-5%	?
CCN(CC)S(=O)(=O)c1ccc(NC(=O)c2ccc(N3CCCC3=O)cc2)cc1	-4%	?	1%	2%	-6%	?
CCCCn1c(N)c(N(CC)C(=O)c2ccc(C#N)cc2)c(=O)[nH]c1=O	3%	-4%	-5%	7%	-3%	-13%
O=C(Nc1ccc(F)c(Cl)c1)C1Cc2c(-c3ccc(Cl)cc3)ccnc2O1 (stereo unspecified)	·	?	-11%	·	·	16µM*
Cc1ccc(CNC(=O)CSc2nc3ccccc3c(=O)n2CCCO)cc1	5%	-24%	-4%	5%	-8%	-19%
Cc1ccccc1NC(=O)c1ccc2c(O)c(S(=O)(=O)c3ccccc3)c(=O)[nH]c2c1	-19%	14%	-17%	3%	-5%	-12%
Cc1ccc(N2C(=O)C3C4C=CC(CNC(=S)N5CCN(c6ccccc6)CC5)(O4)C3C2=O)cc1 (stereo unspecified)	-20%	18µM*	-19%	7%	-15%	18µM*

Bioassay records deposited in PubChem BioAssay by National Center for Advancing Translational Sciences (NCATS).
